Data from PubChem BioAssay (EPA / NIEHS).
“And” between values parts separate entries of the source, which are not always exact repeats. Equal entries are not always repeated. The source holds several records for some structures; these can differ, active in one and inactive in another. The source made the active and inactive calls. Rule for the calls: active = hit-call score of the fitted dose curve at least 0.9, where 1 is the maximum; inactive = score below 0.9.

Legend:
[1] = read-out: Thrombomodulin, THBD (gene 7056); experiment: BSK_CASM3C_Thrombomodulin: BioMAP Diversity Plus: CASM3C Assay for Thrombomodulin Biomarker Activity (AID 2283051); settings: primary human coronary artery smooth muscle cells; actives raise or lower the signal;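 note: thrombomodulin protein level measured by ELISA 24 h after dosing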
[2] = read-out: Tissue Factor, F3 (gene 2152); experiment: BSK_CASM3C_TissueFactor: BioMAP Diversity Plus: CASM3C Assay for Tissue Factor Biomarker Activity (AID 2283052); settings: primary human coronary artery smooth muscle cells; actives raise or lower the signal;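 note: cell surface tissue factor protein level read by ELISA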
[3] = read-out: Interferon-gamma inducible Protein 10 (IP10), CXCL10 (gene 3627); experiment: BSK_hDFCGF_IP10: BioMAP Diversity Plus: hDFCGF Assay for Interferon-gamma inducible Protein 10 (IP10) Biomarker Activity (AID 2283053); settings: primary human foreskin fibroblasts; actives raise or lower the signal
Outline: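 Cells: human dermal foreskin fibroblasts. Exposure: 24 h post-dosing. Detection: IP-10 ELISA, with values expressed against DMSO controls and fitted in both directions.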

[4] = read-out: Urokinase-type plasminogen activator receptor (uPAR), PLAUR (gene 5329); experiment: BSK_CASM3C_uPAR: BioMAP Diversity Plus: CASM3C Assay for Urokinase-type plasminogen activator receptor (uPAR) Biomarker Activity (AID 2283054); settings: primary human coronary artery smooth muscle cells; actives raise or lower the signal;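 note: cell-surface uPAR protein level quantified by ELISA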
[5] = read-out: Vascular cell adhesion molecule 1 (VCAM1), VCAM1 (gene 7412); experiment: BSK_CASM3C_VCAM1: BioMAP Diversity Plus: CASM3C Assay for Vascular cell adhesion molecule 1 (VCAM1) Biomarker Activity (AID 2283055); settings: primary human coronary artery smooth muscle cells; actives raise or lower the signal;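 note: VCAM-1 protein level quantified by ELISA on the cells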
[6] = read-out: Epidermal growth factor receptor (EGFR), EGFR (gene 1956); experiment: BSK_hDFCGF_EGFR: BioMAP Diversity Plus: hDFCGF Assay for Epidermal growth factor receptor (EGFR) Biomarker Activity (AID 2283057); settings: primary human foreskin fibroblasts; actives raise or lower the signal
Outline: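 Dosing human primary skin fibroblasts, then measuring surface EGFR by ELISA at 24 h, gives the endpoint; gains and losses relative to DMSO were fitted in both directions.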

[7] = BSK_hDFCGF_Proliferation: Cell Proliferation Assessment in the BioMAP Diversity Plus: hDFCGF Assay (AID 2283059); settings: primary human foreskin fibroblasts;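 note: curves fitted for both rise and fall of signal versus DMSO baseline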
Outline: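 Primary human foreskin fibroblasts, sub-confluent; […]; 10% TCA fix, 0.1% SRB stain, A560 total protein. Gain/loss fitted bidirectionally vs DMSO control.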

[8] = read-out: Macrophage colony-stimulating factor (MCSF), CSF1 (gene 1435); experiment: BSK_hDFCGF_MCSF: BioMAP Diversity Plus: hDFCGF Assay for Macrophage colony-stimulating factor (MCSF) Biomarker Activity (AID 2283060); settings: primary human foreskin fibroblasts; actives raise or lower the signal
Outline: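 fibroblasts (human foreskin, primary), 24 h post-dose; M-CSF by ELISA; bidirectional fit, DMSO = baseline.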

[9] = BSK_hDFCGF_SRB: Viability Assessment in the BioMAP Diversity Plus: hDFCGF Assay (AID 2283061); settings: primary human foreskin fibroblasts;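 note: cells exposed to compound for 24 h before the read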
Outline: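 SRB-based viability read on primary human skin fibroblasts at 24 h: TCA fixation, 0.1% dye, 560 nm. Gain or loss of signal is fitted against the DMSO negative control.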

[10] = read-out: TIMP metallopeptidase inhibitor 1 (TIMP1), TIMP1 (gene 7076); experiment: BSK_hDFCGF_TIMP1: BioMAP Diversity Plus: hDFCGF Assay for TIMP metallopeptidase inhibitor 1 (TIMP1) Biomarker Activity (AID 2283062); settings: primary human foreskin fibroblasts; actives raise or lower the signal
Outline: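 Bidirectional curve fitting against DMSO baseline yielded this endpoint, based on ELISA detection of TIMP-1 in primary human foreskin fibroblasts exposed to compound for 24 h.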

[11] = read-out: Monokine induced gamma interferon (MIG), CXCL9 (gene 4283); experiment: BSK_hDFCGF_MIG: BioMAP Diversity Plus: hDFCGF Assay for Monokine induced gamma interferon (MIG) Biomarker Activity (AID 2283063); settings: primary human foreskin fibroblasts; actives raise or lower the signal
Outline: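 Endpoint derived by bidirectional fitting relative to DMSO; MIG quantified via ELISA in primary human foreskin fibroblasts harvested 24 h after dosing.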

[12] = read-out: Matrix Metallopeptidase 1 (MMP1), MMP1 (gene 4312); experiment: BSK_hDFCGF_MMP1: BioMAP Diversity Plus: hDFCGF Assay for Matrix Metallopeptidase 1 (MMP1) Biomarker Activity (AID 2283064); settings: primary human foreskin fibroblasts; actives raise or lower the signal
Outline: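 ELISA read-out of MMP1 from human foreskin fibroblasts (primary skin cells), 24 h post-dose. Gain or loss of signal was fitted bidirectionally versus DMSO negative control; cytotoxicity was checked by SRB in parallel cultures.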

[13] = read-out: Vascular cell adhesion molecule 1 (VCAM1), VCAM1 (gene 7412); experiment: BSK_hDFCGF_VCAM1: BioMAP Diversity Plus: hDFCGF Assay for Vascular cell adhesion molecule 1 (VCAM1) Biomarker Activity (AID 2283065); settings: primary human foreskin fibroblasts; actives raise or lower the signal;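 for AC50: VCAM-1 protein level quantified by ELISA after 24 h chemical exposure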
Outline: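 Measured after 24 h chemical treatment of primary human skin fibroblasts, VCAM-1 was detected by ELISA and concentration-response analysed in both directions versus DMSO vehicle.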

[14] = read-out: Plasminogen activator inhibitor-1 (PAI1), SERPINE1 (gene 5054); experiment: BSK_hDFCGF_PAI1: BioMAP Diversity Plus: hDFCGF Assay for Plasminogen activator inhibitor-1 (PAI1) Biomarker Activity (AID 2283066); settings: primary human foreskin fibroblasts; actives raise or lower the signal
Outline: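 Fibroblasts from human foreskin were treated with test chemical. After 24 h, PAI-1 was measured by ELISA. Activity was fitted in both directions relative to DMSO.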

[15] = read-out: Intercellular Adhesion Molecule 1 (ICAM1), ICAM1 (gene 3383); experiment: BSK_KF3CT_ICAM1: BioMAP Diversity Plus: KF3CT Assay for Intercellular Adhesion Molecule 1 (ICAM1) Biomarker Activity (AID 2283067); settings: primary human keratinocytes with fibroblasts; actives raise or lower the signal
Outline: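 Bidirectional curve fitting against a DMSO baseline was applied to ICAM-1 ELISA signal from primary human skin co-cultures harvested 24 h after treatment, with SRB staining of parallel wells for overt cytotoxicity.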

[16] = read-out: Interferon-gamma inducible Protein 10 (IP10), CXCL10 (gene 3627); experiment: BSK_KF3CT_IP10: BioMAP Diversity Plus: KF3CT Assay for Interferon-gamma inducible Protein 10 (IP10) Biomarker Activity (AID 2283068); settings: primary human keratinocytes with fibroblasts; actives raise or lower the signal
Outline: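 In a primary skin co-culture of keratinocytes and fibroblasts, IP-10 is quantified by ELISA at 24 h after dosing. SRB staining of parallel wells monitors overt toxicity. Curves are fitted both directions against DMSO.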

[17] = BSK_KF3CT_SRB: Viability Assessment in the BioMAP Diversity Plus: KF3CT Assay (AID 2283069); settings: primary human keratinocytes with fibroblasts;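 note: total protein by sulforhodamine B staining as a cytotoxicity measure; fitted for both signal gain and loss against DMSO baseline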
Outline: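 SRB read-out at 560 nm (0.1% stain, TCA-fixed cells) gauges overt cytotoxicity in a human skin keratinocyte–fibroblast co-culture 24 h post-dosing. Signal change was fitted bidirectionally relative to DMSO control.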

[18] = read-out: Interleukin-1 alpha (IL1a), IL1A (gene 3552); experiment: BSK_KF3CT_IL1a: BioMAP Diversity Plus: KF3CT Assay for Interleukin-1 alpha (IL1a) Biomarker Activity (AID 2283070); settings: primary human keratinocytes with fibroblasts; actives raise or lower the signal
Outline: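 Primary skin co-culture (keratinocytes, foreskin fibroblasts), 24 h exposure; ELISA for IL-1a; bidirectional curve fit vs DMSO.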

[19] = read-out: Interleukin-8 (IL8), CXCL8 (gene 3576); experiment: BSK_hDFCGF_IL8: BioMAP Diversity Plus: hDFCGF Assay for Interleukin-8 (IL8) Biomarker Activity (AID 2283058); settings: primary human foreskin fibroblasts; actives raise or lower the signal
Outline: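 Fibroblast monolayers (human foreskin, hDFCGF) received test chemical for 24 h before ELISA detection of IL-8; either increases or decreases relative to DMSO count as activity.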

[20] = read-out: Collagen III, COL3A1 (gene 1281); experiment: BSK_hDFCGF_CollagenIII: BioMAP Diversity Plus: hDFCGF Assay for Collagen III Biomarker Activity (AID 2283056); settings: primary human foreskin fibroblasts; actives raise or lower the signal
Outline: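 Response relative to DMSO, fitted in both directions, reflects ELISA-measured collagen III in human primary skin fibroblasts 24 h after compound addition.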

Measured: AC50

O=C(O)C(F)(F)C(F)(F)C(F)(F)C(=O)O
active: [9] 1.81 µM and 19.7 µM
inactive: [1] | [2] | [3] | [4] | [5] | [6] | [7] | [8] | [10] | [11] | [12] | [13] | [14] | [15] | [16] | [17] | [18]

NS(=O)(=O)C(F)(F)C(F)(F)C(F)(F)C(F)(F)C(F)(F)C(F)(F)F
inactive: [1] | [2] | [4] | [5] | [6] | [19] | [8] | [9] | [10] | [11] | [12] | [13] | [14] | [15] | [16] | [17] | [18]
active: [3] 37.3 µM and 28.8 µM | [7] 50.8 µM and 50.6 µM | [13] 26.9 µM

O=C(O)C(F)(F)C(F)(F)C(F)(F)OC(F)(F)F
inactive: [1] | [2] | [3] | [4] | [5] | [20] | [6] | [19] | [7] | [8] | [9] | [10] | [11] | [12] | [13] | [14] | [15] | [16] | [17] | [18]

O=C=Nc1cccc2c(N=C=O)cccc12
inactive: [1] | [2] | [3] | [4] | [5] | [20] | [6] | [7] | [8] | [9] | [10] | [11] | [12] | [13] | [14] | [15] | [16] | [17] | [18]

O=S(=O)(Cl)C(F)(F)C(F)(F)C(F)(F)C(F)(F)C(F)(F)C(F)(F)C(F)(F)C(F)(F)F
inactive: [1] | [2] | [3] | [4] | [5] | [6] | [19] | [7] | [8] | [9] | [10] | [11] | [12] | [13] | [14] | [15] | [17] | [18]
active: [7] 7.61 µM | [16] 34.8 µM and 32.5 µM

C=CC(=O)OCCC(F)(F)C(F)(F)C(F)(F)C(F)(F)F
inactive: [1] | [2] | [4] | [6] | [19] | [7] | [9] | [10] | [14] | [15] | [16] | [17] | [18]
active: [3] 30 µM and 21.3 µM | [5] 30 µM | [7] 7.58 µM | [8] 21 µM and 15 µM | [9] 8.28 µM | [11] 25.3 µM and 30.9 µM | [12] 14.5 µM and 18.3 µM | [13] 13.7 µM and 19.4 µM

O=S(=O)(OCC(F)(F)F)C(F)(F)C(F)(F)C(F)(F)C(F)(F)F
active: [2] 30 µM | [3] 15.9 µM and 16.4 µM | [5] 13.2 µM
inactive: [1] | [2] | [4] | [5] | [6] | [7] | [8] | [9] | [10] | [11] | [12] | [13] | [14] | [15] | [16] | [17] | [18]

Brc1nc2ccccc2s1
inactive: [1] | [2] | [3] | [4] | [5] | [6] | [19] | [8] | [9] | [10] | [11] | [12] | [13] | [14] | [15] | [16] | [17] | [18]
active: [7] 31.5 µM

C=C(C)C(=O)OCC(F)(F)C(F)(F)C(F)(F)C(F)F
inactive: [1] | [2] | [3] | [4] | [5] | [6] | [7] | [8] | [9] | [10] | [11] | [12] | [13] | [14] | [15] | [16] | [17] | [18]

O=C(Cl)C(F)(F)C(F)(F)C(F)(F)C(F)(F)C(F)(F)C(F)(F)C(F)(F)F
active: [10] 26.4 µM
inactive: [1] | [2] | [3] | [4] | [5] | [6] | [7] | [8] | [9] | [10] | [11] | [12] | [13] | [14] | [15] | [16] | [17] | [18]
